Assay [1] is described as follows: qHTS assay to identify small molecule HDAC inhibitors - cell viability counter screen (AID 1259365). Note: series mostly up to about 92 µM; nearly all actives have a fitted effect of over 50% in size. In outline: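 Viability readout: CellTiter-Glo luminescence. Wild-type HCT-116 cells, 2hr compound treatment following overnight attachment at 37 C.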
Assay [2] is described as follows: qHTS assay to identify small molecule agonists of the sonic hedgehog signaling (Shh) pathway - cell viability counter screen (AID 1259366). Note: nearly all actives have a fitted effect of over 50% in size. In outline:
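Viability measured fluorometrically (CellTiter-Fluor, 1hr, 37C) in 3T3 Gli1-Luc reporter cells after 23hr compound exposure within a 24hr incubation at 37C/5% CO2.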

The nature of assay [3]: qHTS assay to identify small molecule antagonists of the sonic hedgehog signaling (Shh) pathway - cell viability counter screen (AID 1259367). Note: nearly all actives have a fitted effect of over 55% in size. In outline: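 Conditioned medium drove Shh signaling in 3T3 Gli1-Luc cells exposed to compounds at 37C and 5% CO2. Viability was determined from CellTiter-Fluor fluorescence, with reagent incubated 1 hr after 23 hr of treatment.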

The nature of assay [4]: qHTS assay to identify small molecule agonists of the sonic hedgehog signaling (Shh) pathway (AID 1259368; calls by dose curve;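 note: NIH/3T3-derived 3T3Gli1-Luc cells carrying a stable Gli1-driven firefly luciferase reporter; series mostly up to about 92 µM; nearly all actives have a fitted effect of over 15% in size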). In outline: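 Luminescence was read after 30 min at room temperature with luciferase reagent. Before that, 3T3Gli1-Luc cells (NIH/3T3 clone, stable Gli1-Luc reporter; 2,000/well) were exposed to compounds for 24 hr at 37C, 5% CO2, compounds being added 4 hr post-plating.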

Assay [5] addresses Estrogen receptor beta (Homo sapiens) (UniProt Q92731). Nature of the assay: qHTS assay to identify small molecule agonists of the estrogen receptor beta (ER-beta) signaling pathway (AID 1259377; active = well fitted activation curve with a large enough effect in the signal ratio in the repeat runs, not every such curve was filed as active; the % refers to the signal ratio). The essentials: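 A UAS-controlled beta-lactamase reporter in ER-beta-UAS-bla HEK293T cells reports receptor activation. Compounds act for 16 hr at 37C in 2% charcoal-stripped serum, and a FRET substrate is read by fluorescence after 2 hours.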

Assay [6] shares this target. Description: qHTS assay to identify small molecule antagonists of the estrogen receptor beta (ER-beta) signaling pathway (AID 1259378; active = well fitted inhibition curve with a large enough effect in the signal ratio in the repeat runs, not every such curve was filed as active; the % refers to the signal ratio). The essentials:
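ER-beta-UAS-bla HEK293T (GripTite) cells in 2% charcoal-stripped FBS medium were preincubated 6 hr at 37C, dosed with compound, then stimulated with 1 nM E2 (final) for 16 hr; beta-lactamase reporter read by B/G FRET fluorescence after 2 hr substrate loading.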

Assay [7] in a line: qHTS assay to identify small molecule agonists of the androgen receptor (AR) signaling pathway in the presence of an antagonist - cell viability counter screen (AID 1259379).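 Note: MDA-kb2 human breast cancer cells carrying an MMTV luciferase reporter; series mostly up to about 92 µM; nearly all actives have a fitted effect of over 25% in size.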 In outline:
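Cytotoxicity counter-screen run in the same wells as the nilutamide-challenged (3.0 µM final) AR agonist assay in MDA-kb2 cells. Compounds tested at 15 concentrations for 16 h, 37 °C without CO2; CellTiter-Fluor fluorescence read.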

Assay [8] is described as follows: qHTS assay to identify small molecule agonists of the estrogen receptor beta (ER-beta) signaling pathway - cell viability counter screen (AID 1259380). Note: nearly all actives have a fitted effect of over 30% in size. The essentials:
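Cell viability counter screen: CellTiter-Glo luminescence (30 min, room temperature) measured in the same wells as the beta-lactamase readout, after 16 hr compound exposure at 37C of ER-beta-bla HEK293T cells in 2% charcoal-stripped FBS medium.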

Assay [9] can be described thus: qHTS assay to identify small molecule antagonists of the sonic hedgehog signaling (Shh) pathway (AID 1259369; calls by dose curve; note: nearly all actives have a fitted effect of over 45% in size; note: potency is the fitted concentration of half-maximal effect). The essentials: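 Antagonist mode: compound added to 3T3 Gli1-Luc cells followed by conditioned-medium stimulation, 24 h at 37 C, 5% CO2. Inhibition taken as loss of Gli1-driven luciferase luminescence.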

Values without a mark were called inactive. Results filed as inconclusive are left out. Activity calls are given as the source filed them. Unless noted, calls come from the whole dose curve; as a rule, active = well fitted curve in the direction sought with a large enough effect in the repeat runs; inconclusive = weak or mixed curves; inactive = no such curve, though single readings can be large; an effect the other way counts as inactive or inconclusive.
% is set by controls: 0 for no effect and ±100 for the full control effect.

Sequence of Estrogen receptor beta (Homo sapiens) (Q92731 whole entry, looked up): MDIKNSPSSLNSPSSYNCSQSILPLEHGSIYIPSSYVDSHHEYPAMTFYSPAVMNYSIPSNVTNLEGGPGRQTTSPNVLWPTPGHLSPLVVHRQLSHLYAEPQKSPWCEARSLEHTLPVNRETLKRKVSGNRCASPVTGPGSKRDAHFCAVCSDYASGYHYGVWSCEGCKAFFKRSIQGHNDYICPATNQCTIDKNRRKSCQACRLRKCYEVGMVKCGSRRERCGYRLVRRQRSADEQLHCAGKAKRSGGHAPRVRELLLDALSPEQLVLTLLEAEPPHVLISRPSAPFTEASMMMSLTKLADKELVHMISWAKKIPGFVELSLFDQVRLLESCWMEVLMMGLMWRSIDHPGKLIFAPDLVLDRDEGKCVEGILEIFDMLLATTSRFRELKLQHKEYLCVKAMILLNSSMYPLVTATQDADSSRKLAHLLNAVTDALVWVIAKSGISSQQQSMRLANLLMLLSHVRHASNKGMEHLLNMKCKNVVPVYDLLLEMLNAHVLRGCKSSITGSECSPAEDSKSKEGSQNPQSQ

With `Cc1ccccc1C`, the compound was called inactive in assay [1], in assay [4], in assay [6] and in assay [8]. Also, the Potency entry in assay [2], in assay [3], in assay [5] and in [7] was “inactive” in each case.

As for `CCNC(=O)/C=C/c1cccc(Br)c1`, the compound was classed as inactive in assay [1], in assay [4], in assay [6] and in assay [8]. Further, the Potency result in assay [2], in assay [3], in assay [9], in [5] and in assay [7] was “inactive” in each case.

As for `Cc1ncc([N+](=O)[O-])n1CC(O)CCl` (stereo unspecified), the call in assay [1], in [4] and in assay [8] was inactive. Moreover, the Potency result in [2], in [3] and in [7] was “inactive” throughout.

As to `Cc1c(C(C)C)c(=O)n(-c2ccccc2)n1C`, the outcome in assay [1], in assay [4], in assay [6] and in [8] was inactive. The Potency entry in assay [3] and in assay [5] was “inactive” each time. The Potency in assay [9] was 1.06 µM (active).

`CCCCCCCCCOCC1CO1` (stereo unspecified): the compound was called inactive in assay [1], in assay [4] and in assay [8]. In addition, the Potency result in [3], in assay [9], in assay [5] and in [7] was “inactive” throughout.

On to `CO[Si](CCCCl)(OC)OC`, for which the compound was called inactive in assay [1] and in [4]. The Potency entry in assay [2], in assay [3], in assay [9], in [5] and in assay [7] was “inactive” each time.

For `CCCCCCCCCCCCC1CO1` (stereo unspecified), the outcome in assay [1], in assay [4] and in assay [8] was inactive. The Potency result in assay [2], in assay [3], in [5] and in [7] was “inactive” each time.

On to `COc1ccc(NS(=O)(=O)c2ccc(N)cc2)nn1`, for which the result in [1], in assay [4] and in [8] was inactive. Moreover, the Potency entry in [2], in [3] and in [7] was “inactive” in each case.

Take `C1=CCC(c2ccccc2)CC1` (stereo unspecified): the result in assay [1], in [4] and in assay [8] was inactive. Further, the Potency entry in assay [2], in assay [3], in assay [9], in assay [5] and in [7] was “inactive” in each case.

`CC(=O)OC(C)c1ccccc1` (stereo unspecified): the outcome in assay [1], in [4], in [6] and in assay [8] was inactive. Also, the Potency result in [3], in [5] and in [7] was “inactive” each time.

As for `COc1cccc2sc(N)nc12`, the result in [1], in assay [4] and in assay [6] was inactive. Moreover, the Potency result in assay [3] and in assay [7] was “inactive” in each case. Besides, in [9], the Potency was 24.5 µM (active).

With `Cc1nc([N+](=O)[O-])cn1-c1ccc([N+](=O)[O-])cc1`, the compound was called inactive in assay [1], in assay [4] and in assay [8]. Also, the Potency entry in assay [2], in [3] and in assay [7] was “inactive” throughout.

Take `Cc1cc(O)c2c(c1)C(=O)c1cccc(O)c1C2=O`: the compound was called inactive in assay [1], in assay [4] and in assay [8]. For the same compound, the Potency entry in [2], in [9], in assay [5] and in assay [7] was “inactive” each time.

With `CCCCCC1Nc2cc(C(F)(F)F)c(S(N)(=O)=O)cc2S(=O)(=O)N1` (stereo unspecified), the compound was classed as inactive in assay [1], in assay [4], in assay [6] and in assay [8]. Moreover, the Potency entry in [2], in [3], in assay [5] and in assay [7] was “inactive” each time.

Regarding `CC(CC(=O)O)CC(C)(C)C` (stereo unspecified), the call in [1], in [4], in assay [6] and in [8] was inactive. In addition, the Potency entry in [3], in [9], in [5] and in [7] was “inactive” throughout.

For the compound `c1ccc(CNc2ncnc3nc[nH]c23)cc1`, the compound was called inactive in [1], in assay [4] and in assay [8]. In addition, the Potency result in [2], in assay [3], in assay [9], in assay [5] and in assay [7] was “inactive” throughout.

For `CC(C)CCCC(C)CC=O` (stereo unspecified), the result in assay [1], in assay [4] and in assay [8] was inactive. Moreover, the Potency entry in [2], in assay [3], in [9], in [5] and in [7] was “inactive” in each case.

For the compound `CCN(CCO)c1cccc(C)c1`, the compound was called inactive in assay [1] and in assay [4]. Moreover, the Potency result in [2], in assay [3], in [9] and in assay [7] was “inactive” in each case.

As for `C=CCOCC(O)CCl` (stereo unspecified), the call in [1], in [4], in assay [6] and in assay [8] was inactive. In addition, the Potency entry in [2], in assay [3], in assay [9], in [5] and in assay [7] was “inactive” in each case.

Take `O=C(Oc1ccccc1C(=O)O)c1ccccc1O`: the compound was called inactive in assay [1], in assay [4] and in assay [8]. The Potency result in assay [2], in [3], in assay [9] and in assay [7] was “inactive” throughout.

As for `C1=C\CC/C=C\CC/1`, the compound was called inactive in assay [1], in [4] and in assay [8]. Further, the Potency result in assay [2], in [3] and in assay [7] was “inactive” in each case.

For `O=C(Nc1cccc(C2=NCCN2)c1)Nc1cccc(C2=NCCN2)c1`, the activity change, negative = cytotoxicity was 1.17% [at 19 µM] in assay [1] and 1.81% [at 19 µM] in assay [7]. Moreover, the viability change, negative = cytotoxic in assay [2] is 8.12% [at 19 µM]; in assay [3] it was 0.404% [at 19 µM]. The activity change in assay [4] was 1.95% [at 18.9 µM]. In addition, the activity change, negative = inhibition in assay [9] was 17.1% [at 19 µM].

Regarding `CCOC(=O)CCc1ccccc1`, the outcome in assay [1], in assay [4], in [6] and in assay [8] was inactive. Also, the Potency entry in assay [2], in assay [3], in [9], in assay [5] and in [7] was “inactive” in each case.

Take `O=[Si]=O`: the call in assay [1], in assay [4], in assay [6] and in assay [8] was inactive. Further, the Potency result in assay [2], in [3], in [9], in [5] and in assay [7] was “inactive” throughout.

For `CC1CCC(C(C)(C)S)C(=O)C1` (stereo unspecified), the compound was called inactive in [1], in [4] and in assay [6]. Further, the Potency entry in [2], in [3], in [5] and in assay [7] was “inactive” throughout.

For `Nc1cc(Cl)cc(S(=O)(=O)O)c1O`, the compound was called inactive in assay [1], in assay [4] and in assay [8]. The Potency entry in [2], in assay [3] and in [7] was “inactive” in each case.

Regarding `NCCc1ccn[nH]1`, the compound was called inactive in assay [1], in [4], in assay [6] and in [8]. Moreover, the Potency result in assay [2], in [3], in assay [5] and in assay [7] was “inactive” throughout.

The values above are taken from PubChem BioAssay (Tox21).
